Measured values taken from PMC7862700, “An all-to-all approach to the identification of sequence-specific readers for epigenetic DNA modifications on cytosine”.

Columns and labels:
Experiment in all cases: DAPPL (digital affinity profiling via proximity ligation, sequencing); 10 mM Tris-HCl pH 7.5, 50 mM NaCl, 1 mM DTT, 4% glycerol, room temperature, 30 min; GST-TFs on glutathione beads, 16-mer random dsDNA library, 0.1% formaldehyde crosslink after washing; high values mean tight binding
Conditions in all cases: protein: recombinant; tags: N-terminal GST; dsDNA, one strand shown
[1] = molecular target: ETV1 (Homo sapiens, UniProt P50549 1-477)
Procedure, shortened: (§1)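 Beads coated with glutathione captured GST-fused human transcription factors that had been expressed in yeast, and the factors were then given DNA barcodes and pooled with a tag-only sample. The pools were incubated with 200 nmole of a random double-stranded 16-mer DNA library in Tris/NaCl/DTT/glycerol buffer for 30 min at room temperature, washed, crosslinked with 0.1% formaldehyde and proximity-ligated with BsaI/T4 ligase at 37 °C for 1 h. PCR amplification and Illumina NextSeq500 sequencing came last. Binding signal is each hexamer's read frequency for a factor divided by its frequency for the tag-only sample.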

[2] = molecular target: T1, ERF (Homo sapiens, UniProt P50548 1-548)
T1 sequence: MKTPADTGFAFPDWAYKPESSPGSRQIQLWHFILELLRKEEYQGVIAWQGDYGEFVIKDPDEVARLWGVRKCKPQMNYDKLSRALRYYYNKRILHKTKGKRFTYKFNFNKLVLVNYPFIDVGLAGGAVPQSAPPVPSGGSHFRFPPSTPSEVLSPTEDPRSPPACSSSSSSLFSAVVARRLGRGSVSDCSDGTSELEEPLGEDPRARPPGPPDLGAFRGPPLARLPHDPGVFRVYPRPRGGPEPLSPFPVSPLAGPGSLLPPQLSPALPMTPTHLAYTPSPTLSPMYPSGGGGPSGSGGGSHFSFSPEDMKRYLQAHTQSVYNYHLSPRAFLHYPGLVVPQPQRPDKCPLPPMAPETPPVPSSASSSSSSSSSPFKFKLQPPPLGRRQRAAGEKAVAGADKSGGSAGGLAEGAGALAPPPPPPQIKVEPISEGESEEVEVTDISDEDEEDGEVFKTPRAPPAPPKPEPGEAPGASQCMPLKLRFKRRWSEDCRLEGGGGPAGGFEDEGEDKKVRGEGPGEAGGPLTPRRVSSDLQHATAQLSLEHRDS
Procedure, shortened: as §1

[3] = molecular target: T2, ETV3L (Homo sapiens, UniProt Q6ZN32 1-361)
T2 sequence: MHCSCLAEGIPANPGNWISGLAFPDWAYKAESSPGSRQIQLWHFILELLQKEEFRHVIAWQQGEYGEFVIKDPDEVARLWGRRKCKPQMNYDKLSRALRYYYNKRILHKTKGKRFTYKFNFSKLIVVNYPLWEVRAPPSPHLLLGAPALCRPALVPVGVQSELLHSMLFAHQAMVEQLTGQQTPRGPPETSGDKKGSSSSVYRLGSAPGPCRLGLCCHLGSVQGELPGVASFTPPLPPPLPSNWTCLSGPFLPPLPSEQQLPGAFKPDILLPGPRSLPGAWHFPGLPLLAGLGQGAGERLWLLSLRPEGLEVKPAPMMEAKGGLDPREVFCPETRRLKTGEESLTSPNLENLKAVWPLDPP
Procedure, shortened: as §1

[4] = molecular target: T3, ETS2 (Homo sapiens, UniProt P15036 1-469)
T3 sequence: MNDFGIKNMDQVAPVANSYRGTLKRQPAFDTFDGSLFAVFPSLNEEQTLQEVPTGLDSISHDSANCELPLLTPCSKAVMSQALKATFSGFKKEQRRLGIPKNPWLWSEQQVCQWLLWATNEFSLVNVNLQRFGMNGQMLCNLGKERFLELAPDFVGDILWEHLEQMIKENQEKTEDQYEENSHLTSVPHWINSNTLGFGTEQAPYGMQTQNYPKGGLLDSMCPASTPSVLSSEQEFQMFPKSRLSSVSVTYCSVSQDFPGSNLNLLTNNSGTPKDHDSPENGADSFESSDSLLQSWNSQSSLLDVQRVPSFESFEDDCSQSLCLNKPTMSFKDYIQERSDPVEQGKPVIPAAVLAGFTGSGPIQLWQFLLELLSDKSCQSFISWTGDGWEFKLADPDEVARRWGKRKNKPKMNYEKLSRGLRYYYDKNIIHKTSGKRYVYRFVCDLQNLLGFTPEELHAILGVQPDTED
Procedure, shortened: as §1

[5] = molecular target: T4, SPDEF (Homo sapiens, UniProt O95238 1-335)
T4 sequence: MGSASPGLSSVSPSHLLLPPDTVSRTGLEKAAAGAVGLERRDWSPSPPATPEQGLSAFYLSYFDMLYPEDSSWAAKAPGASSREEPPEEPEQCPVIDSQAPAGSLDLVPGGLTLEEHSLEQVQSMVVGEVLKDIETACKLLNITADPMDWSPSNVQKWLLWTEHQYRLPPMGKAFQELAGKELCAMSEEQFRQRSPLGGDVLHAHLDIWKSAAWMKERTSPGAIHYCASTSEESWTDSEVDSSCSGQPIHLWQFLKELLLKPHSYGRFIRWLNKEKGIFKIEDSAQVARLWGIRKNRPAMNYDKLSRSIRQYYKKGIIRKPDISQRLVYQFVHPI
Procedure, shortened: as §1

[6] = molecular target: T5, ETV7 (Homo sapiens, UniProt Q9Y603 1-341)
T5 sequence: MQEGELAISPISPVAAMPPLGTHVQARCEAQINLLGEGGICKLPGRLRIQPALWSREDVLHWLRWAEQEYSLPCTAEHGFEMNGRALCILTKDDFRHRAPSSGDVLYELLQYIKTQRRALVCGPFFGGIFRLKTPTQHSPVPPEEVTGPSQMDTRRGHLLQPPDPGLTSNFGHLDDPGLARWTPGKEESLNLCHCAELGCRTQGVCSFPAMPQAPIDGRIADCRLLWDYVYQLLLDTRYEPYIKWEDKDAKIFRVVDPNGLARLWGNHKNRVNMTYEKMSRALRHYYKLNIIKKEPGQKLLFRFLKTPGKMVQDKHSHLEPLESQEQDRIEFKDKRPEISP
Procedure, shortened: as §1

[7] = molecular target: T6, ELF5 (Homo sapiens, UniProt Q9UKW6-2 1-255)
T6 sequence: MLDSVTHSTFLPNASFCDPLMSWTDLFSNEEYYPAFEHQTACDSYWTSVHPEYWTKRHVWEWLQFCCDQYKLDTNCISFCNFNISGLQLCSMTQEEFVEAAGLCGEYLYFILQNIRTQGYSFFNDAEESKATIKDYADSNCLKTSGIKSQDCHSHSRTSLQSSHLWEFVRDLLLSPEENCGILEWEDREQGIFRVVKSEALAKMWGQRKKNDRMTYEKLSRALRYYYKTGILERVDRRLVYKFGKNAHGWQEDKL
Procedure, shortened: as §1

[8] = molecular target: T7, ETV3 (Homo sapiens, UniProt P41162-2 1-143)
T7 sequence: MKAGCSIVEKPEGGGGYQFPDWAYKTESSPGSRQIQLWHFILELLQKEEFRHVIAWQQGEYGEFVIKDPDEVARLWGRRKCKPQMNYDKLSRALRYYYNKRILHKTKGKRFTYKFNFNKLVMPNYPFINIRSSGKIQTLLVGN
Procedure, shortened: as §1

[9] = molecular target: ETV6 (Homo sapiens, UniProt P41212 1-452)
Procedure, shortened: as §1

Sequence of ETV6 (P41212 whole entry): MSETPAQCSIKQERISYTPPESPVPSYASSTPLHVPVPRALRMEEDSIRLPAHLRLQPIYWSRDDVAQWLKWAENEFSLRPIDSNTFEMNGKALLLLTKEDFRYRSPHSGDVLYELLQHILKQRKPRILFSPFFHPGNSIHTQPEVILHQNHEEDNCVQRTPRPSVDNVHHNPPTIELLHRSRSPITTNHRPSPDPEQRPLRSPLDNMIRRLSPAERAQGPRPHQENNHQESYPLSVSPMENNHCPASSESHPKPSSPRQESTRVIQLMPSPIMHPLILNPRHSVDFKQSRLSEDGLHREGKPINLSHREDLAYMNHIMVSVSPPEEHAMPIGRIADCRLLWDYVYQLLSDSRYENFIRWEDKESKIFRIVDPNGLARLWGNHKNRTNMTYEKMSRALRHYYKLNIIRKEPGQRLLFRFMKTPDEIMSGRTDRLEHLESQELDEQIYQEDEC
Sequence of ETV1 (P50549 whole entry, the tested form may be a part): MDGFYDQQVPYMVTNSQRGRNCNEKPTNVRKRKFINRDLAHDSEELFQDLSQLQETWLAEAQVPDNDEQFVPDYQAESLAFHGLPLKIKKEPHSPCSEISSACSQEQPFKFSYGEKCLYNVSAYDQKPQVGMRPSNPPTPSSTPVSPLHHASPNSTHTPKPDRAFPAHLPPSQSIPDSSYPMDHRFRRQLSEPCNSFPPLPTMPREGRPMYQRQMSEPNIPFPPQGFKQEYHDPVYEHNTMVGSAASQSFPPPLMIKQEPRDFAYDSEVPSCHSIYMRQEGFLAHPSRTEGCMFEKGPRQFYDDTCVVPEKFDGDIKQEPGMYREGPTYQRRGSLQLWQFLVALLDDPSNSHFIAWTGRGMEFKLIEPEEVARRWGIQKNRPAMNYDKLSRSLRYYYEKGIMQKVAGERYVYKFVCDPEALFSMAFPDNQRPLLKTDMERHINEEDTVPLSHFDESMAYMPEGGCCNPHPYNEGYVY

Sequence: AACTCC
- binding signal [1]: 1.26 fold enrichment (6-mer frequency, TF over GST control)
- binding signal [2]: 1.36 fold enrichment (6-mer frequency, TF over GST control)
- binding signal [3]: 1.27 fold enrichment (6-mer frequency, TF over GST control)
- binding signal [4]: 1.32 fold enrichment (6-mer frequency, TF over GST control)
- binding signal [5]: 1.33 fold enrichment (6-mer frequency, TF over GST control)
- binding signal [6]: 1.31 fold enrichment (6-mer frequency, TF over GST control)
- binding signal [7]: 1.32 fold enrichment (6-mer frequency, TF over GST control)
- binding signal [8]: 1.34 fold enrichment (6-mer frequency, TF over GST control)
- binding signal [9]: 1.4 fold enrichment (6-mer frequency, TF over GST control)
